ZTA DNA inh: counter-screen for EBNA-1 inhibitors: inhibitors of Epstein-Barr virus ZTA. ZTA-DNA binding, fluorescence polarization. inhibition, % at 11 µM. 320,000 tested, 0.15% active. AID 2234; in the data active = inhibition above about 33%
Target sequence (P03206 whole entry, looked up): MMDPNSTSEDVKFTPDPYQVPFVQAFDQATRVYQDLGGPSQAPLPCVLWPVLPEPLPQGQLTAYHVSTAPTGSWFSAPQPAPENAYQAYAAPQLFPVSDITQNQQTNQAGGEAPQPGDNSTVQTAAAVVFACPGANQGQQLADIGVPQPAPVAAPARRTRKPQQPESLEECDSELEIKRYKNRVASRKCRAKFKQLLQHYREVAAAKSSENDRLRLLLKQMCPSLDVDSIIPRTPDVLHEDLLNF
EBNA-1 inhibitor: EBNA-1 DNA-binding inhibitors, primary screen, biochemical, fluorescence polarization | inhibition, % at 14.8 µM | AID 1950, 2009 | 300,000 tested, 0.34% active; in the data active = inhibition above about 28%
PAFAH1B2 FP inh: PAFAH1B2 enzyme inhibitors, primary screen, biochemical, fluorescence polarization, human; recombinant PAFAH1B2, FP-rhodamine activity probe; inhibition, % at 3.39 µM; 340,000 tested, 1.2% active; Platelet-activating factor acetylhydrolase IB subunit alpha2 (Homo sapiens), P68402;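 active = inhibition above the mean of all tested compounds plus 3 SD, cut at about 24% in these data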;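 note: 0% = enzyme with DMSO and 100% = wells lacking PAFAH1B2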
Target sequence (P68402 whole entry, looked up): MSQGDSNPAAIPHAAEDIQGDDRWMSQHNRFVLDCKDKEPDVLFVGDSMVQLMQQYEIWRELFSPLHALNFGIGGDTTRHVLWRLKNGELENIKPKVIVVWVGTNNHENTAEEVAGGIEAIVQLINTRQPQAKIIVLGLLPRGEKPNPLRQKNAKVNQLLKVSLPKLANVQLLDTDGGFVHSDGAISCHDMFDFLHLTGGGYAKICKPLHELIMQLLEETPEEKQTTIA
PAFAH2 FP inh: PAFAH2 enzyme inhibitors, primary screen, biochemical, fluorescence polarization, human. inhibition, % at 3.39 µM. 340,000 tested, 0.99% active. recombinant PAFAH2, FP-rhodamine activity probe;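 active = inhibition above the mean over all tested compounds plus 3 SD, cut at about 30% in these data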;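 note: inhibitors block probe labeling of enzyme so polarization drops; 0% = enzyme with DMSO and 100% = wells lacking PAFAH2 protein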
pPAFAH FP inh: pPAFAH enzyme inhibitors, primary screen, biochemical, fluorescence polarization, human. recombinant pPAFAH, FP-rhodamine probe fluorescence polarization. Platelet-activating factor acetylhydrolase (Homo sapiens), Q13093. inhibition, % at 3.39 µM. AID 463082, 2010. 330,000 tested, 1.5% active;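 active = inhibition above the mean inhibition across the screen plus 3 SD, cut at about 25% in these data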;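 note: inhibitors block binding of the rhodamine activity-based probe so polarization drops; 0% = enzyme with DMSO and 100% = wells lacking pPAFAH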
PAFAH1B3 FP inh: PAFAH1B3 enzyme inhibitors, primary screen, biochemical, fluorescence polarization, human | Platelet-activating factor acetylhydrolase IB subunit alpha1 (Homo sapiens), Q15102 | recombinant PAFAH1B3, FP-rhodamine probe | inhibition, % at 3.39 µM | 340,000 tested, 0.28% active | AID 492972, 2010;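 active = inhibition above the screen-wide average of all tested compounds plus 3 SD, cut at about 25% in these data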;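 note: 0% = enzyme with DMSO only and 100% = wells lacking PAFAH1B3 protein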
* = called active by the depositor; · = no result shown. Most compounds without a hit are left out; they make up all but 2.9% or so of the library.

SMILES	ZTA DNA inh	EBNA-1 inhibitor	PAFAH1B2 FP inh	PAFAH2 FP inh	pPAFAH FP inh	PAFAH1B3 FP inh
Nc1cc(C(F)(F)F)ccc1OCC1CCCO1 (configuration not stated)	4	-6	3	10	1	4
CN(Cc1ccccc1)C1CCCN(C(=O)c2ccc(Cl)s2)C1 (configuration not stated)	27	8	2	8	3	4
N#CCc1ccc(OC(=O)c2cccnc2Cl)cc1	-6	-1	9	5	-4	5
Cn1c(=S)[nH]c2sc3c(c2c1=O)CCC(C(C)(C)C)C3 (configuration not stated)	2	9	44*	15	0	2
Cc1nnc(N(C)C(=O)c2ccc3c(c2)OCO3)s1	-11	-1	3	-11	3	5
O=C(COC(=O)c1ccc([N+](=O)[O-])s1)Nc1ccccc1	-1	-1	10	81*	15	34*
CC(C)(C)C(O)CN1CCCC1 (configuration not stated)	1	6	-4	-8	-1	2
O=[N+]([O-])c1cccc(N/N=C/c2cc([N+](=O)[O-])ccc2O)c1	-1	2	-1	39*	28*	8
CCOC(=O)c1ccc(NNC(=O)CC)c([N+](=O)[O-])c1	-1	2	6	-2	-1	2
CCC(=O)Nn1cnc2c(c1=O)C1(CCCCC1)Cc1ccccc1-2	13	-3	33*	-4	-2	4
O=C(O/N=C/c1ccc(Br)cc1)c1ccc(F)cc1	-19	5	45*	67*	-2	2
Cc1cc(-c2ccccc2)n[nH]1	-31	-3	1	12	0	-1
S=c1[nH]nc(Cc2ccccc2)n1-c1cccc2ccccc12	-5	3	28*	2	4	-6
Cc1cc(=O)oc2c3c(cc(OCC(=O)NC(Cc4ccc(Cl)cc4)C(=O)O)c12)OC(C)(C)CC3 (configuration not stated)	4	9	58*	33*	27*	4
CCOc1ncccc1C(=O)OCC(=O)Nc1ccc(C(C)C)cc1	4	2	-2	51*	30*	6
CC(C)NS(=O)(=O)c1ccc(NC(=O)C(C)OC(=O)CCC2CCCC2)cc1 (configuration not stated)	-7	·	-3	2	21	12
Cn1c2ccccc2c2cc(/C=N/NC(=O)c3cc(O)cc(O)c3)ccc21	5	2	25*	-34	30*	16
Cn1c(=O)c2c(nc(N3CCc4ccccc4C3)n2C)n(C)c1=O	-8	-11	11	4	0	15
Cc1c(C=O)c2ccccc2n1CC(=O)N1CCc2ccccc2C1	10	-2	4	-1	-3	-6
O=C(O)c1cccc(-n2c(O)c(C=C3N=c4ccccc4=N3)sc2=S)c1	-13	1	5	3	29*	5
Cc1cc(C)c(S(=O)(=O)N2CCCCC2CCNC(=O)C(=O)NC2CC2)c(C)c1 (configuration not stated)	-9	-23	4	4	-3	11
NC(=O)CCC(NS(=O)(=O)c1ccc(Cl)cc1)C(=O)NCc1ccc(Cl)cc1 (configuration not stated)	-5	-3	24*	2	1	4
CCOC(=O)c1c(NC(=O)CSc2nnc(C)c(=O)[nH]2)sc2c1CCCC2	-6	-3	68*	3	27*	3
O=C(NNC(=O)c1ccc2nonc2c1)Nc1ccc(Cl)cc1	-12	-1	·	·	3	·
CCCCCCCCCCS(=O)(=O)N/N=C/c1ccc([N+](=O)[O-])cc1	-3	4	30*	2	10	8
SMILES	ZTA DNA inh	EBNA-1 inhibitor	PAFAH1B2 FP inh	PAFAH2 FP inh	pPAFAH FP inh	PAFAH1B3 FP inh
NS(=O)(=O)c1ccc(NC(=O)CN2CCN(S(=O)(=O)c3ccc(F)cc3)CC2)cc1	2	-3	3	-2	2	4
O=c1[nH]c2cc(Cl)ccc2n1-c1ccccc1	3	2	1	7	28*	4
CC(C)N1CCN(S(=O)(=O)c2ccc3ccccc3c2)CC1	133*	153*	1	4	0	2
CCOC(=O)c1cnc(SCCN2CCOCC2)nc1N	8	-10	1	1	-2	4
Cc1ccc2c(=O)n3c(nc2c1)C(CC(C)C)NC(=O)c1ccc(Cl)cc1-3 (configuration not stated)	·	·	·	·	1	·
Cc1nn(CC(C)C(=O)N2CCN(S(=O)(=O)c3ccc(Cl)cc3)CC2)c(C)c1C (configuration not stated)	-12	-15	26*	3	-5	-2
CN(Cc1ccccc1)C(=O)COC(=O)c1ccc2c(c1)OCO2	-1	9	4	16	26*	-6
COc1ccc(-c2n[nH]c(C)c2-c2ccc(Cl)cc2)c(O)c1OC	1	-7	6	-1	32*	4
O=C(CN1C(=O)NC2(CCCCCC2)C1=O)NCc1ccccc1Cl	·	·	6	2	1	11
O=C(O)c1cccc(N2C(=O)/C(=C/c3ccc(SCc4ccc(Cl)cc4)o3)SC2=S)c1	·	·	34*	23	·	15
CC(NC(=O)Cn1c(=O)[nH]c2ccsc2c1=O)C12CC3CC(CC(C3)C1)C2 (configuration not stated)	1	2	28*	27	14	9
CC(Sc1ncn[nH]1)C(=O)Nc1ccc(Cl)cn1 (configuration not stated)	-16	-16	-2	0	0	3
COc1ccc(S(=O)(=O)N(C)c2ccc(C(=O)N3CCC(C(N)=O)CC3)cc2)cc1OC	2	-6	1	1	-3	3
O=C(O)c1ccc(NS(=O)(=O)c2ccc(Cl)c(Cl)c2)cc1O	5	7	33*	2	5	2
CCC(C)(C)C1CCc2c(sc(NC(=O)c3ccccc3C(=O)O)c2C#N)C1 (configuration not stated)	16	10	67*	15	32*	11
N#Cc1ccncc1Sc1ccc(Cl)cc1	14	3	6	4	5	10
CCOc1ccccc1N1CC(C(=O)NCCOc2ccccc2OC)CC1=O (configuration not stated)	3	-1	2	5	-5	4
COc1ccc(S(=O)(=O)Nc2ccc(Nc3ccccc3)cc2)cc1	4	10	·	·	27*	·
CC1Cc2ccccc2N1S(=O)(=O)c1cccc(C(=O)OCC(=O)NC2CCS(=O)(=O)C2)c1 (configuration not stated)	9	7	26*	17	11	-4
CC1C=CCC2C(=O)N(c3ccccc3OC(=O)c3cccs3)C(=O)C12 (configuration not stated)	-13	-5	4	2	-2	-1
CC(/C=C1\SC(=S)N(C(C(=O)O)C(C)C)C1=O)=C\c1ccccc1 (configuration not stated)	18	-6	16	12	4	9
